# According to the supplement of paper PMC13380429:
# Key:
# [1] = tested on: Vero E6 infected with SARS-CoV-2; assay: inhibition of SARS-CoV-2 cytopathic effect; higher = more antiviral protection, active = above 15; conditions: 48 h
# [2] = tested on: Vero E6 infected with SARS-CoV-2; assay: morphology score (similarity to uninfected cells); higher = more like uninfected cells; conditions: 24 h
# [3] = tested on: Vero E6 infected with SARS-CoV-2; assay: SARS-CoV-2 infection rate relative to infected DMSO; higher = more infection, active = 60 or less; conditions: 24 h
SMILES,inhibition of SARS-CoV-2 cytopathic effect ([1]; 1 nM),inhibition of SARS-CoV-2 cytopathic effect ([1]; 8.33 nM),inhibition of SARS-CoV-2 cytopathic effect ([1]; 100 nM),inhibition of SARS-CoV-2 cytopathic effect ([1]; 833.33 nM),inhibition of SARS-CoV-2 cytopathic effect ([1]; 10000 nM),morphology score [2],SARS-CoV-2 infection rate [3]
C[C@H](Nc1cc(NS(=O)(=O)N2CCC2)nc(SCc2cccc(F)c2F)n1)[C@@H](O)CO,3.09% (inactive),1.5% (inactive),0.2% (inactive),0.91% (inactive),2.14% (inactive),,
S=C(NCCc1ccccn1)Nc1ccc(Br)cn1 [trovirdine],2% (inactive),2.79% (inactive),2.61% (inactive),1.44% (inactive),0.69% (inactive),,
Cc1cc(C)cc(C(=O)N(C)[C@H](Cc2ccc(-c3ccccc3)cc2)C(=O)N[C@@H](Cc2c[nH]c3ccccc23)C(=O)O)c1,0.46% (inactive),3.13% (inactive),5.42% (inactive),0.47% (inactive),1.98% (inactive),,
Cc1cn([C@H]2O[C@@H](CO)[C@H](O)[C@H]2F)c(=O)[nH]c1=O [clevudine],3.12% (inactive),-0.16% (inactive),1.71% (inactive),2.27% (inactive),1.38% (inactive),,
C[CH2][Hg][S]c1ccccc1C(=O)[O-].[Na+] [thiomersal],0.94% (inactive),0.96% (inactive),1.12% (inactive),,,,
CCCc1ccc(C(=O)O)cc1 [4-propylbenzoic-acid],-0.54% (inactive),0.51% (inactive),-0.57% (inactive),-0.84% (inactive),1.58% (inactive),,
Cc1ccc(-c2cc(C(F)(F)F)nn2-c2ccc(S(N)(=O)=O)cc2)cc1 [celecoxib],1.41% (inactive),1.32% (inactive),1.91% (inactive),1.62% (inactive),-4.95% (inactive),,
NCCC[C@H](N)CC(=O)N[C@H]1CNC(=O)[C@H]([C@H]2C[C@H](O)NC(N)=N2)NC(=O)/C(=C/NC(N)=O)NC(=O)[C@H](CO)NC(=O)[C@H](CO)NC1=O [viomycin],2.35% (inactive),1% (inactive),-1.8% (inactive),,,,
COc1ccc(-c2cc(=S)ss2)cc1 [anethole-trithione],1.7% (inactive),-0.29% (inactive),1.29% (inactive),-1.2% (inactive),2.76% (inactive),,
CN(C)C(=S)SSC(=S)N(C)C [thiram],5.06% (inactive),3.58% (inactive),-8.77% (inactive),,,,
O=[N+]([O-])c1ccc([As](=O)(O)O)cc1 [nitarsone],-0.01% (inactive),1.59% (inactive),0.4% (inactive),,,,
CNC(=O)[C@H]1O[C@@H](n2cnc3c(NCc4cccc(I)c4)nc(Cl)nc32)[C@H](O)[C@@H]1O,2.28% (inactive),3.03% (inactive),4.18% (inactive),2.83% (inactive),0.99% (inactive),,
C[C@H](Cc1ccc2c(c1)OC(C(=O)O)(C(=O)O)O2)NC[C@H](O)c1cccc(Cl)c1,0.95% (inactive),3.71% (inactive),-1.72% (inactive),-1.35% (inactive),2.18% (inactive),,
CC[C@H](C(=O)N1CCCC[C@H]1C(=O)O[C@H](CCc1ccc(OC)c(OC)c1)c1cccc(OCC(=O)NCCNC(=O)COc2cccc([C@@H](CCc3ccc(OC)c(OC)c3)OC(=O)[C@@H]3CCCCN3C(=O)[C@@H](CC)c3cc(OC)c(OC)c(OC)c3)c2)c1)c1cc(OC)c(OC)c(OC)c1,-3.12% (inactive),-1.9% (inactive),-0.97% (inactive),,,,
O=C(CCCN1CCC2(CC1)C(=O)N(Cc1cccc(F)c1)CN2c1ccccc1)c1ccc(F)cc1 [3'-fluorobenzylspiperone] (0.833333 µM),,,,,,0.325,103% (inactive)
CC(=O)Nc1cc([As](=O)(O)O)ccc1O [acetarsol],0.15% (inactive),0.13% (inactive),1.84% (inactive),,,,
CN1c2ccccc2C(=O)N2CCc3c([nH]c4ccccc34)C21 (stereo in doubt) [evodiamine],0.51% (inactive),2.11% (inactive),2.14% (inactive),4.34% (inactive),2.33% (inactive),,
CCN(CC)CCOCCOC(=O)C1(c2ccccc2)CCCC1 [carbetapentane],-0.34% (inactive),0.73% (inactive),1.1% (inactive),1.39% (inactive),0.95% (inactive),,
CC(C)(CO)Cc1cc(C(C)(C)C)c(O)c(C(C)(C)C)c1,-1.21% (inactive),-2.15% (inactive),1.59% (inactive),4.34% (inactive),-0.79% (inactive),,
